# Bioassay records: PubChem, National Center for Advancing Translational Sciences (NCATS)
# D2 ag-1 – HTS Assay for Allosteric Agonists of the Human D2 Dopamine Receptor: Primary Screen for Agonists. 0.53% of 340,000 active. AID 485358, 2010. activation, % at 2 µM. HEK293 T-REx D2 cells, calcium flux agonist mode. D(2) dopamine receptor (Homo sapiens), P14416;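 active = activation over 3 SD above normal in the single-dose calcium agonist read, cut at about 30% in these data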
# Target sequence (P14416 whole entry, looked up): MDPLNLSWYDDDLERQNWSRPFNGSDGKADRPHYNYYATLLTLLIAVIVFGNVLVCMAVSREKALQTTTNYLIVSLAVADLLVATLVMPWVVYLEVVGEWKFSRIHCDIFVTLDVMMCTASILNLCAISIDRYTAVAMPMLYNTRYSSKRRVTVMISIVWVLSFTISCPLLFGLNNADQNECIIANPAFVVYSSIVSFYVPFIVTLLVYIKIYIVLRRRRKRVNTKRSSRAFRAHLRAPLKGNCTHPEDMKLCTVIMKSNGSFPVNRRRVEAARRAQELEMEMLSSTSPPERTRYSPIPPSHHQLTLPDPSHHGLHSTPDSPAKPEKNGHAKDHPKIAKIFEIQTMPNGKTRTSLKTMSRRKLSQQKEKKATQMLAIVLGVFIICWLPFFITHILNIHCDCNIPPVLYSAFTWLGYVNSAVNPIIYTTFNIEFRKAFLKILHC
#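 Tetracycline-induced HEK293 T-REx cells with force-coupled D2 receptor, plated overnight at 30 C, loaded with no-wash calcium dye. After a 10 s baseline, compound was pin-added and calcium flux read kinetically for 180 s; calcium rises flagged agonists.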
# D2 PAM-1 – HTS Assay for Positive Allosteric Modulators of the Human D2 Dopamine Receptor: Primary Screen for Potentiators | HEK293 T-REx D2, calcium flux, EC20 dopamine potentiation | AID 485347, 2010 | potentiation, % at 10 µM | D(2) dopamine receptor (Homo sapiens), P14416 | 0.34% of 340,000 active;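 active = potentiation over 3 SD above the plate norm, cut at about 30% in these data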
#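 Using a no-wash calcium dye in inducible, force-coupled HEK293 Trex cells expressing D2, we tracked fluorescence each second for 180 s after compound, then for 180 s after EC20 dopamine to detect augmented signalling.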
# LDHA block – qHTS assay for inhibitors of human lactate dehydrogenase. activity change, % (values are at about 110 or 230 µM). L-lactate dehydrogenase A chain (Homo sapiens), P00338. purified LDHA, NADH/diaphorase-resazurin fluorescence; hits give low values. 0.15% of 480,000 active; in the data active = activity change below about -30%
#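 Human LDH5 (2 nM) was incubated with 0.06 mM NADH and 0.2 mM pyruvate for 5 min at room temperature in Tris pH 7.4. Remaining NADH was coupled through diaphorase/resazurin, and resorufin fluorescence was read at 0 and 20 min.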
# D2 antagonist – HTS Assay for Allosteric Antagonists of the Human D2 Dopamine Receptor: Primary Screen for Antagonists | HEK293 TREx D2 cells, calcium flux, dopamine EC80 | inhibition, % at 10 µM | 2% of 340,000 active | AID 485344, 2010; in the data active = inhibition above about 30%; inactive = below that, where a call was filed
#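 Read-out: kinetic calcium fluorescence (1 cycle/s) in inducible HEK293 T-REx D2 cells after an EC80 dopamine addition that followed 180 s compound preincubation. Loss of the dopamine response indicates antagonism.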
# D2 PAM-2 – Beta-Arrestin HTS for Positive Allosteric Modulators of the Human D2 Dopamine Receptor: Potentiators. D(2) dopamine receptor (Homo sapiens), P14416. DiscoveRx D2 beta-arrestin cells, luminescence, 90 min; 100% = 57 uM dopamine signal. potentiation, % (concentration not given with the values). 0.23% of 360,000 active; in the data active = potentiation above about 50%
#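 PathHunter beta-arrestin assay in DiscoveRx D2 cells. Compounds were added with an EC20 of dopamine (50 nM final) for 90 min at 37 deg C. Luminescence was read 1 h after detection reagent, with 57 uM dopamine as the EC100 control.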
# D2 ag-2 – Beta-Arrestin HTS for Positive Allosteric Modulators of the Human D2 Dopamine Receptor: Agonists; AID 624465, 2012; activation, % (concentration not given with the values); 0.084% of 360,000 active; DiscoveRx PathHunter D2 beta-arrestin, luminescence, 90 min; 100% = 57 uM dopamine signal; D(2) dopamine receptor (Homo sapiens), P14416; in the data active = activation above about 40%
#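 DiscoveRx PathHunter D2 beta-arrestin cells (2,100/well) attached overnight, then compound-stimulated 90 min at 37 C in HBSS/10 mM HEPES/0.1% Tween-20 buffer; beta-galactosidase complementation read by luminescence after 1 h at ambient temperature. Dopamine 57 uM final (EC100) as control.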
# Hits are given with their value; i = inactive; ? = inconclusive; nt = not tested or not shown. The list is not random: actives were taken first. Their share in the collection is about 2.1%.
SMILES,D2 ag-1,D2 PAM-1,LDHA block,D2 antagonist,D2 PAM-2,D2 ag-2
Cc1ccc(/C=C/C(=O)O)c(Br)c1,nt,nt,i,nt,nt,nt
CCN1CCN(c2cc(C(=O)O)c3cc(NC(=O)C(C)C)ccc3n2)CC1,nt,nt,i,nt,nt,nt
COCC(C)n1c(C)cc(C(=O)COC(=O)/C=C/c2cccc(F)c2)c1C (stereo not given),i,53,i,i,i,i
Nc1nnnn1/N=C/c1cccc(OCc2ccccc2Cl)c1,i,i,i,31,i,i
Cc1ccc(-c2nn(-c3ccccc3Cl)cc2C(=O)NCC2CCCO2)cc1 (stereo not given),i,i,i,31,i,i
CCOC(=O)N1CCC(NC(=O)c2ccc(Cl)cc2)CC1,i,i,i,i,i,i
C[C@H](CO)N1C[C@H](C)[C@@H](CN(C)S(=O)(=O)c2cccc(F)c2)OCc2cn(nn2)CCCC1=O,nt,nt,-34,nt,i,i
NC(=O)C1(N2CCCCC2)CCN(Cc2ccc(Br)cc2)CC1,i,i,i,36.8,i,i
NC(N)=NCCCN1CCCC1,nt,nt,i,nt,nt,nt
O=[N+]([O-])c1c(Nc2cccc(Cl)c2Cl)cc(Cl)c2nonc12,nt,nt,i,nt,nt,nt
Clc1cccc(NN=C2c3ccccc3-c3ccccc32)c1,nt,nt,i,nt,nt,nt
Cc1nc2ccccn2c(=O)c1CCN1CCC(C(=O)c2ccc(F)cc2)CC1,i,i,i,95,i,i
CC(CC(=O)N1CCN(C(=O)c2ccccc2)CC1)c1ccccc1 (stereo not given),i,i,i,38.0,i,i
CCNC(=S)NC1CC2CCCC(C1)N2Cc1ccc(C)cc1 (stereo not given),i,i,i,82,i,i
CC1CN(CCCCN2C(=O)c3ccccc3C2=O)CC(C)O1 (stereo not given),i,i,i,40,i,i
CCOC(=O)c1c(C)[nH]c(C)c1S(=O)(=O)NCC1CCN(Cc2ccccc2F)CC1,i,i,i,i,i,i
Oc1ccc(N2CCN(c3nc(-c4cccnc4)nc4ccccc34)CC2)cc1,nt,nt,i,nt,nt,nt
Cl/C(=C/c1ccc(Cl)cc1)c1ncc(-c2ccc(Cl)cc2)o1,nt,nt,i,nt,nt,nt
CCCCn1c(N)c(N(CC(C)C)C(=O)C2CC(=O)N(c3ccc4c(c3)OCCO4)C2)c(=O)[nH]c1=O (stereo not given),i,i,i,39,i,i
Cc1ccc(Nc2nnc(C)c(=O)[nH]2)cc1,i,i,i,43.2,i,i
COCCn1nnnc1SCC(=O)c1ccc(F)cc1,i,i,i,39,i,i
CCOC(=O)C1CCCN(Cc2cccc(Oc3ccccc3)c2)C1 (stereo not given),i,i,i,40,i,i
CCc1cccc(NC(=S)N(CCC(C)C)C(C)c2cccs2)c1 (stereo not given),nt,nt,i,nt,nt,nt
Fc1ccc(/C=N/n2c(C3CCCCC3)n[nH]c2=S)cc1,i,i,i,50,i,?
CC1CCN(Cc2c(C#N)c3ccccc3n2C)CC1,i,i,i,74.4,i,i
O=C(c1ccc(Cl)cc1)c1coc2ccc(O)cc12,i,i,i,35,i,i
CC(C)CC(=O)Nc1ccccc1N1CCN(C(=O)c2ccccc2)CC1,i,i,i,i,62.3,i
CC(C(=O)Nc1ccc2c(c1)OCO2)N(C)CC(=O)Nc1ccccc1Cl (stereo not given),nt,nt,i,nt,i,i
O=C(CN1CCN(c2ccccc2F)CC1)NCCc1c[nH]c2ccccc12,nt,nt,i,nt,nt,nt
COc1ccc(C(=O)Nc2cccc(NC(=O)c3ccc(OC)c(OC)c3)n2)cc1OC,i,i,i,i,85,i
